# FBPA coupling cs = counter-screen for Giardia aldolase inhibitors: coupling enzyme system; coupling enzyme system counterscreen, AmpLite Red fluorescence; activity change, negative = inhibition, % at 58.2 µM, hits read low; 290,000 tested, 0.67% active; AID 2472; in the data active = activity change below about -30%
#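 Activity here indicates interference with the coupling reaction, not aldolase inhibition. Compounds at 57.5 uM final met coupling enzymes for 10 min at RT; substrate and AmpLite Red detection followed, with a 525/598 nm fluorescence read after 20 min.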
# Tau fibril ThT = inhibitors of human tau fibril formation, thioflavin T binding. 270,000 tested, 2.1% active. Potency, µM (highest dose often 57.4 µM), most hits filed as inhibitors. recombinant tau K18 P301L, heparin-induced fibrillization, ThT fluorescence; note: nearly all actives have a fitted effect of over 55% in size
# Target sequence (P10636 561-689 P618L limits assumed): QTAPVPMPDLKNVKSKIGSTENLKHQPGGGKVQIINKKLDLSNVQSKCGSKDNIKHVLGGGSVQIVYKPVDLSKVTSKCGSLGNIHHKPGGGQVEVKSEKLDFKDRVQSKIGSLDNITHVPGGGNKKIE
#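 K18 P301L tau (15 uM + 0.24 uM Alexa 594-tagged), heparin 20 uM, NaOAc pH 7, 6 h 37 C; ThT 30 uM, 1 h RT, ex 450/em 510 nm.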
# Tau fibril FP = tau fibrillization inhibition (FP); P10636; K18 P301L tau heparin fibrillization, Alexa594 FP, 6 h; Potency, µM (top dose mostly 57.7 µM), usual class: inhibitors; 280,000 tested, 0.39% active; AID 1468; note: nearly all actives have a fitted effect of over 55% in size
#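 K18 P301L tau (15 uM unlabeled/0.24 uM Alexa 594-labeled, final) + compound + heparin 20 uM final; 100 mM NaOAc pH 7; 6 hr 37 C; ThT 30 uM final added, 1 hr RT; FP ex 555/em 632 nm.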
# Sfp PPTase inh = blocks B. subtilis Sfp PPTase activity. Q9F4F7. Biochemical Sfp PPTase activity, qHTS. Potency, µM, actives largely listed as inhibitors. 310,000 tested, 3.5% active;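 note: the enzyme is Sfp with the accession as filed and its product quenches rhodamine fluorescence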
#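 Fluorescence-quenching assay: 15 nM Sfp-PPTase preincubated 15 min at room temperature with compound, then 5 uM rhodamine-CoA and 12.5 uM BHQ-2-labelled YbbR peptide added. Fluorescence (ex 525/em 598 nm) read at start and after 30 min; difference gives rate.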
# Tau fluor cs = counter-screen for tau fibril formation inhibitors; AID 1463; Potency, µM (series often up to 57.7 µM); 280,000 tested, 0.93% active; tau K18 P301L (four-repeat tau fragment) Alexa594 fluorescence, heparin fibrillization; note: nearly all actives have a fitted effect of over 55% in size
#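 Human K18 P301L tau (15 uM unlabeled plus 0.24 uM Alexa 594-labeled, final) in 100 mM sodium acetate pH 7 was mixed with compound and 20 uM heparin and incubated 6 hr at 37 C.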
# Numbers stand for hits; n = inactive; u = inconclusive; x = no result shown; [ ] = another dose, or the depositor's remark. Shown are actives, neighbours in structure and some others; about 5.2% of the full set was active somewhere. Unless noted, calls come from the whole dose curve; as a rule, active = well fitted curve in the direction sought with a large enough effect; inconclusive = small, poorly fitted or top-dose-only effect, or another doubt; inactive = no such curve, though single readings can be large; an effect the other way counts as inactive or inconclusive.
SMILES,FBPA coupling cs,Tau fibril ThT,Tau fibril FP,Sfp PPTase inh,Tau fluor cs
O=S(=O)(c1ccc(Cl)nc1)N1CCCc2ccccc21,-33,n,n,n,n
O=c1cc(O)n(C2CCCCCC2)c(=O)[nH]1,n,x,x,n,x
O=C(O)C1CCCN1 (stereo not drawn),n,x,x,u,x
Cc1cc(-c2ccc(N=Nc3c(S(=O)(=O)O)cc4cc(S(=O)(=O)O)cc(N)c4c3O)c(C)c2)ccc1N=Nc1c(S(=O)(=O)O)cc2cc(S(=O)(=O)O)cc(N)c2c1O,x,x,x,11µM,x
Cc1cccc(N/N=C/c2ccccc2O)c1,n,u,u,n,16µM[quencher]
CNC(=O)C1C(=S)NC(N)=C(C#N)C1c1ccccc1 (stereo not drawn),n,20µM,16µM,4µM,n
Cc1ccc(-n2c(=O)c3sccc3n(CC(=O)NCc3ccco3)c2=O)cc1,n,n,n,n,n
O=[N+]([O-])c1ccccc1-c1cc(-c2cc(Cl)ccc2O)n[nH]1,n,u,u,n,14µM[quencher]
Cc1ncc(CO)c(/C=N/NC(=S)Nc2cccc(Cl)c2)c1O,n,u,n,50µM,u
CCOC(=O)Cc1csc(NC(=O)c2sc3nc4c(C)cc(C)cc4cc3c2N)n1,n,16µM,n,n,u
COc1ccccc1NS(=O)(=O)c1cc(NC(=O)c2[nH]c(C)c(C(C)=O)c2C)ccc1N1CCOCC1,n,n,u,n,13µM[quencher]
CC1CCCCN1S(=O)(=O)c1ccc(NC(=O)c2cccc(-n3cnnn3)c2)cc1 (stereo not drawn),n,n,u,n,18µM[quencher]
COc1ccc(-c2cc(C(=O)NCCc3ccc(OC)c(OC)c3)c3ccccc3n2)cc1,x,u,n,x,u
COc1ccc(/C=C2/C(=O)N(c3ccccc3)N=C2C)cc1Br,n,x,x,50µM,x
COc1ccc(-c2ccc3c(N)c(C(=O)NCc4ccc(C)cc4)sc3n2)cc1,x,n,n,x,u
N#C/C(=N\Nc1cccc(Cl)c1)C(=O)c1ccccc1,n,10µM,n,n,u
O=C(Nc1cccc(-c2csc(Nc3cccc(C(F)(F)F)c3)n2)c1)c1cc([N+](=O)[O-])cc(C(F)(F)F)c1,n,u,n,n,2.5µM[quencher]
O=C(O)COc1ccc(/C=N/NC(=O)c2ccc(-c3csc(Nc4ccc(Cl)cc4)n3)cc2)cc1,n,u,n,44.7µM,u
COC(=O)/C(C#N)=C/c1ccc(N2CCOCC2)c([N+](=O)[O-])c1,n,n,n,n,n
Cc1ccc(OCCn2ccnc2)c(C)c1,n,x,x,n,x
COc1ccc(NC(=O)CSc2nc3c(oc4ccccc43)c(=O)n2-c2ccc(C)c(C)c2)cc1,x,n,n,x,n
N#C/C(=C/c1ccc(N2CCCC2)c([N+](=O)[O-])c1)c1nc2ccccc2[nH]1,n,2.5µM,n,n,u
O=C(/C=C/c1ccco1)Nc1nc(-c2ccccc2)cs1,n,n,n,n,n
O=C1CCN(C(=O)c2cccs2)c2ccccc21,n,n,n,n,n
CCOC(=O)Cc1csc(NC(=O)/C=C/c2ccco2)n1,n,x,n,71µM,n
SMILES,FBPA coupling cs,Tau fibril ThT,Tau fibril FP,Sfp PPTase inh,Tau fluor cs
C/C(=N\NC(=O)c1ccc(O)cc1)c1ccc2c(c1)Nc1ccccc1S2,n,4.5µM,n,n,11µM[quencher]
COc1ccc(CC(=O)Nc2cc(-c3nc4cccnc4s3)ccc2C)cc1,x,n,n,x,n
O=[N+]([O-])c1cc(Cl)cc(/C=N/NC(=S)Nc2ccc(S(=O)(=O)N3CCOCC3)cc2)c1O,n,10µM,n,u,u
CSc1nc(C)cc(Nc2c(C)cc(C)cc2C)n1,x,n,n,x,n
Nc1ccc(O)c2c1C(=O)c1ccccc1C2=O,n,n,n,u,n
O=C(CSc1ccccn1)Nc1ccc(NC(=O)CSc2ccccn2)cc1,n,n,n,n,n
CCOC(=O)CCC(NC(=O)c1cncc(O)c1)C(=O)OCC (stereo not drawn),n,n,n,n,n
CC(C)(C)c1ccc(-c2csc(NNC3=NCCCCC3)n2)cc1,n,16µM,u,50µM,u
CC(C)(C)NS(=O)(=O)c1ccc2nc(NC(=O)c3cccnc3)sc2c1,x,n,n,x,n
COc1cc(/C=N/NC(=O)C2=NNC(=O)C2C)ccc1O (stereo not drawn),n,x,n,50µM,n
CCCCN(CC)Cc1ccc(CNC(=S)Nc2c(C)cc(C)cc2C)o1,n,n,n,45µM,n
C[C@H]1Cc2c(COc3ccccc3)nc3c(c2CO1)CN(C(=O)c1cccnc1)CC3,n,n[11.5 µM],n[11.6 µM],n,n[11.6 µM]
COc1ccc(N2C(=O)/C(=C\c3ccco3)N=C2SCC(=O)NC(C)C)cc1Cl,n,u,u,n,n
COc1ccc(CSc2nc(C)cc(=O)[nH]2)cc1Br,n,u,n,n,n
NC(=O)c1ccccc1N/C=C/C(=O)c1ccco1,n,u,n,n,n
CCCOc1cccc(C(=O)N(Cc2sccc2C)C2CCS(=O)(=O)C2)c1 (stereo not drawn),x,n,n,x,n
CC(=O)Nc1c([N+](=O)[O-])cc2[nH]c(=O)[nH]c2c1[N+](=O)[O-],n,u,n,20µM,n
CCc1ccc(-n2nnnc2SCC(=O)Nc2ccc(NC(C)=O)cc2)cc1,n,x,x,n,x
Cc1[nH]c2ccccc2c1CCN(Cc1cccnc1)C(=S)Nc1ccc(F)cc1,n,n,n,n,u
COc1ccccc1NS(=O)(=O)c1cc(NC(C)=O)ccc1N1CCCCC1,n,n,n,45µM,u
N#C/C(=C\c1ccc(N2CCOCC2)c([N+](=O)[O-])c1)c1nc2ccccc2[nH]1,n,5µM,n,n,22µM[quencher]
CC(C)OC(=O)CC1C(=O)NCCN1C(=S)NC(=O)c1cccs1 (stereo not drawn),n,n,n,56µM,n
COc1ccc(NC(=S)Nc2ccc(N)c([N+](=O)[O-])c2)cc1,n,16µM,n,u,u
CCCCn1c(=O)[nH]c(=O)c2c1nc(-c1ccsc1)n2Cc1ccccc1,n,n,n,n,n
O=C1/C(=C/c2cccs2)SC(=S)N1c1ccccc1,n,n,n,n,n
SMILES,FBPA coupling cs,Tau fibril ThT,Tau fibril FP,Sfp PPTase inh,Tau fluor cs
Cc1nc(-c2ccccc2)sc1-c1ccc(SCC(=O)Nc2ccc(F)cc2F)nn1,x,n,n,x,n
O=C1N/C(=C/c2ccc(N3CCOCC3)o2)C(=O)N1c1ccccc1,n,u,n,n,n
CCOc1ccccc1CNC(=O)C(CC)n1nc(C)c2c(C)n(-c3ccccc3)nc2c1=O (stereo not drawn),x,n,n,x,n
COc1ccc(Oc2nc(-c3ccccn3)nc3ccccc23)cc1,n,u,n,39.8µM,n
CNc1oc(-c2cccc3ccccc23)nc1C#N,n,n,n,n,n
CCc1ccc(NC(=O)CCS(=O)(=O)c2cccc3nsnc23)cc1,n,u,n,79µM,n
CC(/C=C1\SC(=S)N(NC(=O)c2ccc(C)cc2)C1=O)=C\c1ccccc1,n,u,n,n,n
Cc1cc(C)nc(N(C#N)CN2C(=O)c3ccccc3C2=O)n1,n,n,n,89µM,n
Cc1ccc(C(C)C)c(OCC(=O)NN=C(CCl)CCl)c1,n,u,n,50.1µM,n
COc1ccc(-c2ccnc3nc(Sc4ncc(C(F)(F)F)cc4Cl)nn23)cc1,n,n,n,n,u
CCOc1ccc(N=CC2=C(O)CC(c3ccco3)CC2=O)cc1 (stereo not drawn),n,u,n,n,n
